PubChem BioAssay AID1159580 (chemical genetic matrix, 2015)
The campaign covered roughly 5,500 compounds. About 2,000 (36%) were called active. About 18% were inconclusive and are not listed. Rule as the data show it: active = normalized growth mostly below about 0.91 (no sharp cut-off); inconclusive = no clear call, values can overlap the other calls; inactive = mostly above about 0.92. Some of the results follow.

Assay: chemical genetic growth profiling, strain panel (AID 1159580);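 also: tested at 20 µM; growth read once vehicle control cultures reached saturation at 30 °C; 1 = growth at the plate median or of vehicle wells; lower values mean less growth of the strain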
Conditions: S. cerevisiae deletion strains, growth OD

Measured: normalized growth

CC(=O)O[C@H]1CC[C@@]2(C)C(=CCC3C2CC[C@]2(C)C(=O)CCC32)C1 (stereo partly drawn)
active: locus YAL013W, strain DEP1, hits give low values 0.775 | locus YAL021C, strain ccr4, hits give low values 0.877 | locus YAL026C, strain drs2, hits give low values 0.6 | locus YBR021W, strain FUR4, hits give low values 0.833 | locus YCL029C, strain bik1, hits give low values 0.895 | locus YDL035C, strain GPR1, hits give low values 0.686 | locus YDL074C, strain BRE1, hits give low values 0.612 | locus YDR137W, strain rgp1, hits give low values 0.568 | locus YDR162C, strain NBP2, hits give low values 0.596 | locus YDR195W, strain ref2 1.3 [resistant] | locus YDR318W, strain mcm21, hits give low values 0.844 | locus YDR392W, strain spt3, hits give low values 0.43 | locus YDR502C, strain sam2, hits give low values 0.843 | locus YER155C, strain BEM2, hits give low values 0.752 | locus YER167W, strain BCK2, hits give low values 0.892 | locus YGL086W, strain mad1, hits give low values 0.884 | locus YGL248W, strain PDE1, hits give low values 0.721 | locus YGR135W, strain pre9, hits give low values 0.884 | locus YHR030C, strain SLT2, hits give low values 0.779 | locus YHR129C, strain ARP1, hits give low values 0.788 | locus YIL066C, strain RNR3, hits give low values 0.812 | locus YJL095W, strain BCK1, hits give low values 0.433 | locus YJL164C, strain tpk1, hits give low values 0.906 | locus YLR039C, strain RIC1, hits give low values 0.403 | locus YLR262C, strain YPT6 (second series), hits give low values 0.514 | locus YLR262C, strain YPT6, hits give low values 0.413 | locus YLR320W, strain mms22, hits give low values 0.846 | locus YLR330W, strain CHS5, hits give low values 0.814 | locus YLR342W, strain FKS1 (second series), hits give low values 0.742 | locus YLR418C, strain cdc73, hits give low values 0.698 | locus YML032C, strain rad52, hits give low values 0.866 | locus YMR223W, strain ubp8, hits give low values 0.878 | locus YNL071W, strain lat1, hits give low values 0.758 | locus YNL233W, strain BNI4, hits give low values 0.724 | locus YNL298W, strain CLA4, hits give low values 0.859 | locus YNL307C, strain MCK1, hits give low values 0.516 | locus YNR052C, strain pop2, hits give low values 0.85 | locus YOL147C, strain pex11, hits give low values 0.92 | locus YOR184W, strain ser1, hits give low values 0.477 | locus YPL055C, strain LGE1, hits give low values 0.594 | locus YPL078C, strain atp4, hits give low values 0.891 | locus YPL106C, strain sse1, hits give low values 1.22 [resistant] | strain wtn01, hits give low values 0.848
inactive: locus YAL030W, strain snc1, hits give low values 1.02 | locus YBL061C, strain skt5, hits give low values 1.02 | locus YBR009C, strain hhf1, hits give low values 0.908 | locus YBR023C, strain chs3, hits give low values 0.961 | locus YBR171W, strain sec66, hits give low values 1.02 | locus YBR229C, strain ROT2, hits give low values 1 | locus YBR231C, strain swc5, hits give low values 1.04 | locus YBR279W, strain paf1, hits give low values 0.975 | locus YCL011C, strain gbp2, hits give low values 0.912 | locus YCL016C, strain dcc1, hits give low values 0.917 | locus YCL069W, strain vba3, hits give low values 0.951 | locus YCR088W, strain abp1, hits give low values 1.05 | locus YDL005C, strain med2, hits give low values 1.02 | locus YDL040C, strain nat1, hits give low values 1.03 | locus YDL101C, strain DUN1, hits give low values 0.981 | locus YDL185W, strain tfp1, hits give low values 1.01 | locus YDL192W, strain arf1, hits give low values 1.01 | locus YDR001C, strain nth1, hits give low values 1.04 | locus YDR069C, strain doa4, hits give low values 1.02 | locus YDR101C, strain arx1, hits give low values 0.932 | locus YDR159W, strain sac3, hits give low values 1.01 | locus YDR297W, strain sur2, hits give low values 0.99 | locus YDR334W, strain swr1, hits give low values 1.06 | locus YDR335W, strain msn5, hits give low values 0.937 | locus YDR388W, hits give low values 1.02 | locus YEL003W, strain gim4, hits give low values 0.942 | locus YEL037C, strain rad23, hits give low values 0.994 | locus YEL061C, strain CIN8 (second series), hits give low values 1.02 | locus YEL061C, strain CIN8, hits give low values 0.928 | locus YER015W, strain faa2, hits give low values 0.948 | locus YER016W, strain bim1, hits give low values 1.02 | locus YER110C, hits give low values 1.03 | locus YER111C, strain swi4, hits give low values 1.03 | locus YER155C, strain BEM2 (second series), hits give low values 0.991 | locus YFR010W, strain ubp6, hits give low values 0.96 | locus YGL078C, strain dbp3, hits give low values 0.979 | locus YGL167C, strain pmr1, hits give low values 1.02 | locus YGL173C, strain kem1, hits give low values 1 | locus YGL227W, strain vid30, hits give low values 1.04 | locus YGL240W, strain doc1, hits give low values 1.02 | locus YGL253W, strain hxk2, hits give low values 0.939 | locus YGR229C, strain SMI1, hits give low values 0.813 | locus YGR252W, strain gcn5, hits give low values 0.81 | locus YHR013C, strain ard1, hits give low values 0.966 | locus YHR027C, strain rpn1, hits give low values 1.02 | locus YHR079C, strain IRE1 (second series), hits give low values 0.962 | locus YHR094C, strain hxt1, hits give low values 1.04 | locus YHR142W, strain chs7, hits give low values 0.877 | locus YHR200W, strain rpn10, hits give low values 0.961 | locus YIL073C, strain SPO22, hits give low values 0.679 | locus YIL125W, strain kgd1, hits give low values 1 | locus YIR030C, strain dcg1, hits give low values 1.02 | locus YJL092W, strain hpr5, hits give low values 1 | locus YJL095W, strain BCK1 (second series), hits give low values 1.01 | locus YJL115W, strain asf1, hits give low values 1.05 | locus YJL129C, strain trk1, hits give low values 0.939 | locus YJL134W, strain LCB3, hits give low values 1.02 | locus YJL154C, strain vps35, hits give low values 1.03 | locus YJL166W, strain qcr8, hits give low values 0.903 | locus YJL168C, strain set2, hits give low values 1.02 | locus YJL187C, strain SWE1 (second series), hits give low values 0.887 | locus YJR043C, strain POL32, hits give low values 0.857 | locus YJR075W, strain HOC1, hits give low values 0.887 | locus YKL009W, strain mrt4, hits give low values 0.938 | locus YKL068W, hits give low values 1.03 | locus YKL085W, strain MDH1 (second series), hits give low values 0.964 | locus YKL085W, strain MDH1, hits give low values 0.964 | locus YKL160W, strain elf1, hits give low values 0.906 | locus YKL190W, strain CNB1, hits give low values 0.945 | locus YKR001C, strain vps1, hits give low values 0.961 | locus YKR026C, strain gcn3, hits give low values 1.05 | locus YKR091W, strain srl3, hits give low values 1.03 | locus YLL001W, strain dnm1, hits give low values 0.918 | locus YLL026W, hits give low values 1.02 | locus YLL041C, strain sdh2, hits give low values 1.03 | locus YLR027C, strain aat2, hits give low values 0.954 | locus YLR058C, strain SHM2, hits give low values 0.892 | locus YLR102C, strain apc9, hits give low values 1.04 | locus YLR221C, strain rsa3, hits give low values 0.966 | locus YLR258W, strain gsy2, hits give low values 0.952 | locus YLR268W, strain sec22, hits give low values 0.887 | locus YLR342W, strain FKS1, hits give low values 0.976 | locus YLR357W, strain rsc2, hits give low values 1.1 | locus YLR370C, strain arc18, hits give low values 1.01 | locus YLR371W, strain rom2, hits give low values 1.02 | locus YLR384C, strain iki3, hits give low values 1.03 | locus YML016C, strain PPZ1, hits give low values 0.947 | locus YML120C, strain ndi1, hits give low values 0.928 | locus YML124C, strain tub3, hits give low values 1.03 | locus YMR058W, strain fet3, hits give low values 0.988 | locus YMR078C, strain ctf18, hits give low values 1.01 | locus YMR125W, strain sto1, hits give low values 1.05 | locus YMR129W, hits give low values 1.03 | locus YMR205C, strain PFK2, hits give low values 0.876 | locus YMR231W, strain pep5, hits give low values 1.01 | locus YMR263W, strain SAP30, hits give low values 0.943 | locus YMR307W, strain GAS1, hits give low values 0.865 | locus YNL067W, strain RPL9B, hits give low values 0.887 | locus YNL209W, strain ssb2, hits give low values 0.942 | locus YNL248C, strain rpa49, hits give low values 0.98 | locus YNL250W, strain rad50, hits give low values 0.914 | locus YNL271C, strain bni1, hits give low values 0.965 | locus YNL322C, strain KRE1 (second series), hits give low values 1.04 | locus YNR049C, strain mso1, hits give low values 1.04 | locus YOL012C, strain htz1 1.72 | locus YOR001W, strain rrp6, hits give low values 0.969 | locus YOR061W, strain CKA2, hits give low values 0.89 | locus YOR069W, strain VPS5, hits give low values 0.988 | locus YOR070C, strain gyp1, hits give low values 0.937 | locus YOR080W, strain dia2, hits give low values 1 | locus YOR083W, strain WHI5, hits give low values 0.903 | locus YOR106W, strain vam3, hits give low values 0.883 | locus YOR136W, strain idh2, hits give low values 0.95 | locus YOR144C, strain elg1, hits give low values 0.989 | locus YOR265W, strain rbl2, hits give low values 0.973 | locus YOR270C, strain vph1, hits give low values 1.05 | locus YOR290C, strain snf2, hits give low values 0.881 | locus YOR316C, strain cot1, hits give low values 1.02 | locus YPL051W, strain arl3, hits give low values 0.953 | locus YPL240C, strain hsp82, hits give low values 0.983 | locus YPL241C, strain CIN2, hits give low values 1 | locus YPR119W, strain clb2, hits give low values 1.04 | locus YPR141C, strain kar3, hits give low values 1.04 | locus YPR163C, strain tif3, hits give low values 0.941 | locus YPR167C, strain met16, hits give low values 0.97
